Screens: PubChem BioAssay, National Center for Advancing Translational Sciences (NCATS)
HepG2 tox – kills HepG2 cells in TGF-b inhibitor counter-screen. HepG2 CAGA-GFP viability, ATP luminescence, 18 h. Potency, µM (titrated, usually from 46.1 µM), most hits filed as cytotoxic. hit rate 0.76% among 410,000. AID 588856
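HepG2 CAGA-GFP cells (1000/well, DMEM with 1% FBS) received compound, then TGF-beta at 500 pg/mL final, and were incubated 18 hours at 37 degrees C. Viability was read by CellTiter-Glo luminescence. Media-only wells were set as complete cell-killing and DMSO as no toxicity.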
LDHA inh – blocks human lactate dehydrogenase A; purified LDHA, NADH/diaphorase-resazurin fluorescence; hits give low values; activity change, % (values are at about 110 or 230 µM); hit rate 0.15% among 480,000; AID 1347041; in the data active = activity change below about -30%; inconclusive = mostly about -25% to -30%
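Enzyme activity of human lactate dehydrogenase 5 (2 nM; 0.06 mM NADH, 0.2 mM pyruvate, 5 min, RT) is measured via a resazurin/diaphorase fluorescence readout of residual NADH.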
mIDH1 inhibitor – inhibitors of human mutant IDH1 R132H; hit rate 0.093% among 390,000; IDH1-R132H enzyme, NADPH consumption, diaphorase/resazurin fluorescence; O75874; Potency, µM (doses to about 76.6 µM), hits mostly inhibitors; note: nearly all actives have a fitted effect of over 65% in size
Target sequence (O75874 whole entry R132H, stated change not applied): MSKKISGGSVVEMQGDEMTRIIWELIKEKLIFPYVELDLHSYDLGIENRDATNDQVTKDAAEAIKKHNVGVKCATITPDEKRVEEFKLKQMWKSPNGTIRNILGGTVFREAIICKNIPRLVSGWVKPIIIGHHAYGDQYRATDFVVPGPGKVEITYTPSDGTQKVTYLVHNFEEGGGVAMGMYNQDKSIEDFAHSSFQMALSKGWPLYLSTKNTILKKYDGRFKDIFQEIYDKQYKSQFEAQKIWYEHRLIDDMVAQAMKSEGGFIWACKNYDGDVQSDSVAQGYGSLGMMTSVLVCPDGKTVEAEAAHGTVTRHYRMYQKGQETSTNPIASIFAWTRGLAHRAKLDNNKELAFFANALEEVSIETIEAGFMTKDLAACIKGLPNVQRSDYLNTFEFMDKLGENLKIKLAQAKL
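IDH1-R132H (0.5 ug/mL dispensed) in pH 7.5 Tris buffer was preincubated 30 min with compound, then given a substrate mix of 0.016 mM NADPH and 2 mM alpha-KG for 80 min at room temperature; remaining NADPH was read by diaphorase/resazurin fluorescence.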
ATXN viability – cell viability loss in ATXN counter-screen. Potency, µM (doses to about 56.7 µM), usual class: cytotoxic. hit rate 0.49% among 400,000. AID 651635. S2 cells (HEK-293 line with an ATXN2-luciferase reporter) viability, CellTiter-Fluor protease fluorescence, 24 h; note: nearly all actives have a fitted effect of over 40% in size
ATXN2 expr inh – reduces ATXN2 reporter expression in HEK-293 cells; HEK-293 ATXN2-luciferase reporter, luminescence, 24 h; Potency, µM (doses to about 57 µM), actives largely listed as inhibitors; hit rate 0.72% among 360,000; note: nearly all actives have a fitted effect of over 55% in size
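ATXN2-luciferase reporter cells (luciferase flanked by upstream and downstream ATXN2 gene portions) were treated 24 h at 37 °C with compounds at up to 57 uM. SteadyGlo luminescence gave expression; GF-AFC fluorescence gave viability.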
TGFb SMAD3 inh – blocks TGF-b signaling; HepG2 CAGA-GFP TGF-b/SMAD3 reporter, GFP fluorescence, 18 h; TGF-beta stimulated, 500 pg/mL final; hit rate 1.2% among 410,000; Potency, µM (doses to about 46.1 µM), most hits filed as inhibitors; note: nearly all actives have a fitted effect of over 65% in size
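HEPG2 CAGA-GFP reporter cells (1000/well, DMEM with 1% FBS) received compounds, then recombinant TGF-beta at 500 pg/mL final for 18 hours at 37 degrees C. Per-cell GFP summed per well was normalised to unstimulated and stimulated DMSO controls before curve fitting.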
Of the large screens only hits and unclear results are named; the others gave an inactive call; ! = not confirmed by another sample. Most compounds without a hit are left out; they make up all but 2.2% or so of the library. Unless noted, calls come from the whole dose curve; as a rule, active = well fitted curve in the direction sought with a large enough effect; inconclusive = small, poorly fitted or top-dose-only effect, or another doubt; inactive = no such curve, though single readings can be large; an effect the other way counts as inactive or inconclusive.

O=C(NCc1ccncc1)c1cc(C(=O)C2CCCCC2)c[nH]1	none
CCOc1ccc2[nH]c3c(NCCc4ccc(OC)c(OC)c4)ncnc3c2c1	ATXN viability inconclusive, ATXN2 expr inh 18µM
C/C(=N\NC(=O)c1ccccn1)c1ccc(Cl)cc1	mIDH1 inhibitor inconclusive
Cc1ccc(C(=O)Nc2cccc(C(F)(F)F)c2)cc1-c1ccc2nc(NCCN3CCOCC3)ncc2c1	ATXN2 expr inh 6.11µM (no result: HepG2 tox, LDHA inh, mIDH1 inhibitor, ATXN viability, TGFb SMAD3 inh)
CC1CCc2c(sc(NC(=O)c3ccco3)c2C(=O)O)C1 (configuration not stated)	LDHA inh -40.6
O=S(=O)(Nc1ccccc1OC(F)F)c1ccc(S(=O)(=O)N2CCCC2)cc1	none
CCCn1nc([N+](=O)[O-])c(C(C#N)c2nc3ccccc3o2)c(Cl)c1=O (configuration not stated)	TGFb SMAD3 inh inconclusive
Cc1ccccc1OCC(=O)Nc1cccc(C(=O)O)c1	ATXN2 expr inh 0.17µM
CCCOC(=O)N1CCN(/[N+]([O-])=N/Oc2ccc([N+](=O)[O-])cc2[N+](=O)[O-])CC1	TGFb SMAD3 inh 7.08µM (no result: LDHA inh, mIDH1 inhibitor, ATXN viability, ATXN2 expr inh)
O=S(=O)(Nc1cccc(F)c1)c1ccc2[nH]c3c(c2c1)CCCCC3	ATXN viability 28.2µM, TGFb SMAD3 inh inconclusive
O=C(Nc1sc2c(c1C(=O)O)CCCCC2)c1ccco1	LDHA inh -42.1!, TGFb SMAD3 inh inconclusive
CCN(CC)c1ccc(/C=C/c2sc3ccccc3[n+]2CCCCI)cc1	TGFb SMAD3 inh 12.6µM (no result: mIDH1 inhibitor, ATXN viability, ATXN2 expr inh)
COc1ccccc1N1C(=O)N(C(C)=O)C2C1Nc1ccccc1N2C (configuration not stated)	ATXN2 expr inh 25µM, TGFb SMAD3 inh inconclusive
O=C(Nc1ccc(-c2nc3ccccc3[nH]2)cc1)C1CCCO1 (configuration not stated)	HepG2 tox 7.08µM
Cc1cc(C)c2nc(N3C(=O)C(O)=C(C(=O)c4ccco4)C3c3ccc(O)cc3)sc2c1 (configuration not stated)	mIDH1 inhibitor 46.5µM
COc1ccccc1Cc1c(C2CCCCC2)nc2ccc(Cl)cn12	HepG2 tox 18µM, ATXN viability inconclusive, ATXN2 expr inh inconclusive, TGFb SMAD3 inh inconclusive (no result: mIDH1 inhibitor)
COc1ccc(Nc2nc(-c3cccs3)nc3ccccc23)c(OC)c1	none
CC(C)c1ccc(C(CNC(=O)c2cc(-c3cccs3)on2)N2CCOCC2)cc1 (configuration not stated)	none (no result: HepG2 tox, mIDH1 inhibitor, ATXN viability, ATXN2 expr inh, TGFb SMAD3 inh)
COc1ccc2cc1Oc1ccc(cc1)CC1c3c(cc(OC)c4c3Oc3cc5c(cc3O4)CCNC5C2)CCN1C (configuration not stated)	ATXN viability 8.4µM, ATXN2 expr inh 11µM, TGFb SMAD3 inh 10µM
COc1cccc2cc(C(=O)Nc3ccc(CC(=O)O)cc3)c(=O)oc12	ATXN2 expr inh 3.5µM
CNC1CCC(N(Cc2cccc(-c3ccncc3)c2)C(=O)c2sc3ccccc3c2Cl)CC1 (configuration not stated)	ATXN2 expr inh 24.3µM (no result: HepG2 tox, LDHA inh, mIDH1 inhibitor, ATXN viability, TGFb SMAD3 inh)
Cc1cn([C@H]2C[C@H](O)[C@@H](CCC(=O)NCC3CCCO3)O2)c(=O)[nH]c1=O (some centres not stated)	none (no result: mIDH1 inhibitor)
Oc1ccc(CNc2ccccc2Br)c2cccnc12	none (no result: HepG2 tox, mIDH1 inhibitor, ATXN viability, ATXN2 expr inh, TGFb SMAD3 inh)
CCc1cccc(Nc2nn3c(=O)c4ccccc4nc3s2)c1	none (no result: HepG2 tox, mIDH1 inhibitor, ATXN viability, ATXN2 expr inh, TGFb SMAD3 inh)
CCCCCCCC1CC(=O)C=C(C)C1C(=O)OCC (configuration not stated)	TGFb SMAD3 inh inconclusive
N=c1c2c(-c3ccccc3)c(-c3ccccc3)n(Cc3ccco3)c2ncn1Cc1ccccc1	none
N=c1c2c(-c3ccccc3)c(-c3ccccc3)n(Cc3ccccc3)c2ncn1CCO	ATXN viability 8.91µM, ATXN2 expr inh inconclusive, TGFb SMAD3 inh inconclusive
